Where “and” joins values, the source holds several entries; their conditions need not be identical. Equal values may be shown once. Hit rate of the full screen: of about 5,500 compounds, about 2,000 (36%) were called active. Another 18% or so got no clear call; they are omitted. Cut-off read from the data, not from the text of the source: active = normalized growth mostly below about 0.91 (no sharp cut-off); inconclusive = no clear call, values can overlap the other calls; inactive = mostly above about 0.92. The list shows a part of the results.
Assay: chemical genetic growth profiling, strain panel (AID 1159580);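 note: tested at 20 µM; growth read once vehicle control cultures reached saturation at 30 °C; 1 = growth at the plate median or of vehicle wells; lower values mean less growth of the strain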
Conditions: growth OD

Measured: normalized growth

O=c1[nH]c2cc(Cl)c(Cl)cc2[nH]c1=O
active: S. cerevisiae deletion strains, locus YLR330W, strain CHS5, stronger effect = lower value 0.894
inactive: S. cerevisiae deletion strains, locus YJR075W, strain HOC1, stronger effect = lower value 1 and 1.01 | S. cerevisiae deletion strains, locus YKL009W, strain mrt4, stronger effect = lower value 1.02 | S. cerevisiae deletion strains, locus YKL068W, stronger effect = lower value 1.02 | S. cerevisiae deletion strains, locus YKL085W, strain MDH1 (second series), stronger effect = lower value 1.01 | S. cerevisiae deletion strains, locus YKL085W, strain MDH1, stronger effect = lower value 1.01 | S. cerevisiae deletion strains, locus YKL160W, strain elf1, stronger effect = lower value 0.988 | S. cerevisiae deletion strains, locus YKL190W, strain CNB1, stronger effect = lower value 1.01 | S. cerevisiae deletion strains, locus YKR001C, strain vps1, stronger effect = lower value 1.05 | S. cerevisiae deletion strains, locus YKR026C, strain gcn3, stronger effect = lower value 0.989 | S. cerevisiae deletion strains, locus YKR091W, strain srl3, stronger effect = lower value 0.987 | S. cerevisiae deletion strains, locus YLL001W, strain dnm1, stronger effect = lower value 0.992 | S. cerevisiae deletion strains, locus YLL026W, stronger effect = lower value 0.988 | S. cerevisiae deletion strains, locus YLL041C, strain sdh2, stronger effect = lower value 0.995 | S. cerevisiae deletion strains, locus YLR027C, strain aat2, stronger effect = lower value 0.957 | S. cerevisiae deletion strains, locus YLR039C, strain RIC1, stronger effect = lower value 1.04 | S. cerevisiae deletion strains, locus YLR058C, strain SHM2, stronger effect = lower value 1.01 | S. cerevisiae deletion strains, locus YLR102C, strain apc9, stronger effect = lower value 1.02 | S. cerevisiae deletion strains, locus YLR221C, strain rsa3, stronger effect = lower value 0.955 | S. cerevisiae deletion strains, locus YLR258W, strain gsy2, stronger effect = lower value 0.99 | S. cerevisiae deletion strains, locus YLR262C, strain YPT6 (second series), stronger effect = lower value 0.989 | S. cerevisiae deletion strains, locus YLR262C, strain YPT6, stronger effect = lower value 1.04 | S. cerevisiae deletion strains, locus YLR268W, strain sec22, stronger effect = lower value 1.03 | S. cerevisiae deletion strains, locus YLR320W, strain mms22, stronger effect = lower value 0.963 | S. cerevisiae deletion strains, locus YLR342W, strain FKS1 (second series), stronger effect = lower value 0.99 | S. cerevisiae deletion strains, locus YLR342W, strain FKS1, stronger effect = lower value 0.988 | S. cerevisiae deletion strains, locus YLR357W, strain rsc2, stronger effect = lower value 0.984 | S. cerevisiae deletion strains, locus YLR370C, strain arc18, stronger effect = lower value 0.995 | S. cerevisiae deletion strains, locus YLR371W, strain rom2, stronger effect = lower value 1.03 | S. cerevisiae deletion strains, locus YLR384C, strain iki3, stronger effect = lower value 1.01 | S. cerevisiae deletion strains, locus YLR418C, strain cdc73, stronger effect = lower value 1.07 | S. cerevisiae deletion strains, locus YML016C, strain PPZ1, stronger effect = lower value 1.01 | S. cerevisiae deletion strains, locus YML032C, strain rad52, stronger effect = lower value 1.04 | S. cerevisiae deletion strains, locus YML120C, strain ndi1, stronger effect = lower value 1.02 | S. cerevisiae deletion strains, locus YML124C, strain tub3, stronger effect = lower value 1.02 | S. cerevisiae deletion strains, locus YMR058W, strain fet3, stronger effect = lower value 0.994 | S. cerevisiae deletion strains, locus YMR078C, strain ctf18, stronger effect = lower value 1.03 | S. cerevisiae deletion strains, locus YMR125W, strain sto1, stronger effect = lower value 0.994 | S. cerevisiae deletion strains, locus YMR129W, stronger effect = lower value 1.01 | S. cerevisiae deletion strains, locus YMR205C, strain PFK2, stronger effect = lower value 0.974 | S. cerevisiae deletion strains, locus YMR223W, strain ubp8, stronger effect = lower value 1.03 | S. cerevisiae deletion strains, locus YMR231W, strain pep5, stronger effect = lower value 0.996 | S. cerevisiae deletion strains, locus YMR263W, strain SAP30, stronger effect = lower value 1 | S. cerevisiae deletion strains, locus YMR307W, strain GAS1, stronger effect = lower value 1.03 and 1.01 | S. cerevisiae deletion strains, locus YNL067W, strain RPL9B, stronger effect = lower value 1.01 | S. cerevisiae deletion strains, locus YNL071W, strain lat1, stronger effect = lower value 0.999 | S. cerevisiae deletion strains, locus YNL128W, strain TEP1, stronger effect = lower value 1.02 | S. cerevisiae deletion strains, locus YNL153C, strain GIM3, stronger effect = lower value 1.01 | S. cerevisiae deletion strains, locus YNL175C, strain NOP13, stronger effect = lower value 0.996 | S. cerevisiae deletion strains, locus YNL197C, strain WHI3, stronger effect = lower value 0.975 | S. cerevisiae deletion strains, locus YNL209W, strain ssb2, stronger effect = lower value 1 | S. cerevisiae deletion strains, locus YNL224C, strain SQS1, stronger effect = lower value 1 | S. cerevisiae deletion strains, locus YNL233W, strain BNI4, stronger effect = lower value 1 | S. cerevisiae deletion strains, locus YNL248C, strain rpa49, stronger effect = lower value 1.01 | S. cerevisiae deletion strains, locus YNL250W, strain rad50, stronger effect = lower value 1.03 | S. cerevisiae deletion strains, locus YNL271C, strain bni1, stronger effect = lower value 1.04 | S. cerevisiae deletion strains, locus YNL298W, strain CLA4, stronger effect = lower value 1.03 | S. cerevisiae deletion strains, locus YNL307C, strain MCK1, stronger effect = lower value 1.04 | S. cerevisiae deletion strains, locus YNL322C, strain KRE1 (second series), stronger effect = lower value 0.985 | S. cerevisiae deletion strains, locus YNL322C, strain KRE1, stronger effect = lower value 1 | S. cerevisiae deletion strains, locus YNR049C, strain mso1, stronger effect = lower value 0.992 | S. cerevisiae deletion strains, locus YNR052C, strain pop2, stronger effect = lower value 1.03 | S. cerevisiae deletion strains, locus YOL006C, strain TOP1, stronger effect = lower value 1.05 | S. cerevisiae deletion strains, locus YOL012C, strain htz1 1.66 | S. cerevisiae deletion strains, locus YOL147C, strain pex11, stronger effect = lower value 1.03 | S. cerevisiae deletion strains, locus YOR001W, strain rrp6, stronger effect = lower value 0.959 | S. cerevisiae deletion strains, locus YOR061W, strain CKA2, stronger effect = lower value 1.02 | S. cerevisiae deletion strains, locus YOR069W, strain VPS5, stronger effect = lower value 1.01 | S. cerevisiae deletion strains, locus YOR070C, strain gyp1, stronger effect = lower value 0.97 | S. cerevisiae deletion strains, locus YOR080W, strain dia2, stronger effect = lower value 0.983 | S. cerevisiae deletion strains, locus YOR083W, strain WHI5 (second series), stronger effect = lower value 0.984 | S. cerevisiae deletion strains, locus YOR083W, strain WHI5, stronger effect = lower value 0.982 | S. cerevisiae deletion strains, locus YOR106W, strain vam3, stronger effect = lower value 1.01 | S. cerevisiae deletion strains, locus YOR136W, strain idh2, stronger effect = lower value 1.04 | S. cerevisiae deletion strains, locus YOR144C, strain elg1, stronger effect = lower value 1.02 | S. cerevisiae deletion strains, locus YOR184W, strain ser1, stronger effect = lower value 1.03 | S. cerevisiae deletion strains, locus YOR265W, strain rbl2, stronger effect = lower value 0.987 | S. cerevisiae deletion strains, locus YOR270C, strain vph1, stronger effect = lower value 0.96 | S. cerevisiae deletion strains, locus YOR290C, strain snf2, stronger effect = lower value 0.971 | S. cerevisiae deletion strains, locus YOR316C, strain cot1, stronger effect = lower value 1.02 | S. cerevisiae deletion strains, locus YPL051W, strain arl3, stronger effect = lower value 0.961 | S. cerevisiae deletion strains, locus YPL055C, strain LGE1, stronger effect = lower value 1.02 | S. cerevisiae deletion strains, locus YPL078C, strain atp4, stronger effect = lower value 0.997 | S. cerevisiae deletion strains, locus YPL106C, strain sse1, stronger effect = lower value 0.97 | S. cerevisiae deletion strains, locus YPL240C, strain hsp82, stronger effect = lower value 0.988 | S. cerevisiae deletion strains, locus YPL241C, strain CIN2, stronger effect = lower value 1.01 | S. cerevisiae deletion strains, locus YPR119W, strain clb2, stronger effect = lower value 1.03 | S. cerevisiae deletion strains, locus YPR141C, strain kar3, stronger effect = lower value 1.03 | S. cerevisiae deletion strains, locus YPR163C, strain tif3, stronger effect = lower value 1.04 | S. cerevisiae deletion strains, locus YPR167C, strain met16, stronger effect = lower value 1.02 | S. cerevisiae deletion strains, strain wtn01, stronger effect = lower value 1.02 | S. cerevisiae strains, strain wild type, stronger effect = lower value 1.01

Source: PubChem BioAssay AID1159580 (chemical genetic matrix, 2015)
